Screens: PubChem, several laboratories
NSD2 inh: blocks human histone methyltransferase NSD2; O96028; NSD2 peptide methylation, AlphaScreen, 120 min; inhibition, % at 12.5 µM; hit rate 0.54% among 310,000; AID 743445; in the data active means inhibition above about 50%
SUMO HTRF inh: inhibitors of human SUMOylation (UBC9). P63279. HTRF SUMOylation assay, SAE1/SAE2 + UBC9, in vitro. inhibition, % at 35 µM. hit rate 0.36% among 290,000. AID 2006; in the data active means inhibition above about 50%, passing the limit was not always enough
Target sequence (P63279 whole entry, looked up): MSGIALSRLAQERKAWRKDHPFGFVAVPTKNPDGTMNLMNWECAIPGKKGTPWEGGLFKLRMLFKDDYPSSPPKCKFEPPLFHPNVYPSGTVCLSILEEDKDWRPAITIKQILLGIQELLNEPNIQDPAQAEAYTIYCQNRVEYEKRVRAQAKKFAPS
CASP6 VEID inh: caspase-6 (human) enzyme inhibition | purified caspase-6, Z-VEID-R110 cleavage fluorescence | inhibition, % at 12.5 µM | AID 686996 | hit rate 0.53% among 350,000 | P55212;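 active means mean inhibition across replicates at least about 35%, with every replicate also reaching that limit, limit read from the data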;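 further: 0% = median of neutral control wells and 100% = no fluorescence left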
Target sequence (P55212 24-179 limits assumed): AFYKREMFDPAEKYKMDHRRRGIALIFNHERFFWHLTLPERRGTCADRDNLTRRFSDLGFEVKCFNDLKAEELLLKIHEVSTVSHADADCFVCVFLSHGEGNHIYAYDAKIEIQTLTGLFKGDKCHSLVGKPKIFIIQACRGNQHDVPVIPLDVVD
Target sequence (P55212 194-293 limits assumed): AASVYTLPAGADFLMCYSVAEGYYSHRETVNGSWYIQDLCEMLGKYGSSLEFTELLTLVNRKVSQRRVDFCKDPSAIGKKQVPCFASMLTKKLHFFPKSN
SIRT5 block: blocks human SIRT5 desuccinylation of peptide | Purified SirT5, succinyl-peptide AMC, trypsin-coupled fluorescence | inhibition, % at 15 µM | hit rate 1.1% among 330,000 | AID 652115; in the data active means inhibition above about 15%
* marks the source's active call; other numbers are inactive results; x = not tested or not shown; + = active, no number. Hits are enriched below; roughly 1.6% of the tested compounds scored in any of these assays.

SMILES	NSD2 inh	SUMO HTRF inh	CASP6 VEID inh	SIRT5 block
Cc1noc(C)c1NC(=O)Nc1ccc2c(c1)C(=O)N([C@@H](C)CO)C[C@@H](C)[C@H](CN(C)C(=O)Nc1ccc3c(c1)OCO3)O2	x	x	2	-1
O=C(C[C@@H]1C[C@@H]2c3cc(NS(=O)(=O)c4ccccc4)ccc3O[C@@H]2[C@H](CO)O1)N1CCCCC1	x	x	-1	6
CC1=CN2C(=N)/C(=C/c3ccc([N+](=O)[O-])o3)C(=O)N=C2S1	5	-3	37*	21*
CCOC(=O)/C(=N/Nc1ccc(OC)cc1)Sc1nnc(CCc2ccccc2)n1-c1ccccc1	-1	0	3	22*
Cc1noc(C)c1S(=O)(=O)Nc1ccc2c(c1)C(=O)N([C@H](C)CO)C[C@@H](C)[C@H](CN(C)S(=O)(=O)c1ccc(Cl)cc1)OCCCC[C@@H](C)O2	x	x	-2	0
CCS(=O)(=O)N1CCCCN2[C@@H](CO)[C@H](c3ccc(C#CC(C)(C)O)cc3)[C@@H]2C1	x	x	0	0
CCOc1ccc(NC(=S)NC(=O)/C=C/c2ccco2)cc1	-2	14	-1	0
CCOC(=O)C1=C(C)Nc2ccccc2N/C1=N\S(=O)(=O)c1cc(C(=O)O)ccc1Cl	5	x	37*	0
COc1ccccc1NC(=O)N1CCN(c2cccc(C(F)(F)F)c2)CC1	-3	-6	3	18*
COCCNC(=O)C[C@H]1C[C@@H]2c3cc(N(C)C)ccc3O[C@@H]2[C@@H](CO)O1	x	x	8	1
O=C(c1ccccc1NS(=O)(=O)c1ccc([N+](=O)[O-])cc1[N+](=O)[O-])N1O[C@@H]2C=C[C@H]1C2	x	x	37*	-1
C[C@@H]1CN([C@@H](C)CO)C(=O)c2cc(NS(=O)(=O)c3cccs3)ccc2O[C@H]1CN(C)S(=O)(=O)c1cn(C)cn1	x	x	1	-1
C[C@H]1CN([C@@H](C)CO)C(=O)c2cccc(NS(=O)(=O)c3ccc(F)cc3)c2O[C@H]1CN(C)CC1CCCCC1	x	x	1	2
COc1ccccc1CN(C)C[C@H]1OCc2ccccc2-c2c(n(C)c3ccccc23)C(=O)N([C@@H](C)CO)C[C@H]1C	x	x	1	15*
COc1ccc([Si](C)(C)[C@H]2[C@H](CCO)O[C@@]3(C(=O)N(Cc4ccc(NC(C)=O)cc4)c4ccccc43)[C@@H]2C)cc1	x	x	1	21*
CO[C@H]1CN(C)C(=O)c2ccc(NS(=O)(=O)c3ccccc3C)cc2OC[C@@H](C)N(S(C)(=O)=O)C[C@@H]1C	x	x	-1	0
Cn1c(SCC(=O)O)nnc1-c1ccc(NC(=O)c2ccc(Cl)c(Cl)c2)cc1	0	4	1	16*
COc1ccc2c3c(n(C)c2c1)[C@@H](CO)N(S(C)(=O)=O)CC31CN(C(=O)C2CCC2)C1	x	x	-1	-1
C[C@H](CO)N1C[C@H](C)[C@H](CN(C)C(=O)c2ccccc2F)Oc2ncc(-c3ccccc3)cc2C1=O	x	x	3	0
O=C(O)/C(=C\c1ccc(Cl)cc1)c1ccc(S(=O)(=O)N2CCCC2)s1	3	x	9	2
COc1ccccc1S(=O)(=O)N[C@H]1CC[C@@H](CC(=O)N2CCOCC2)O[C@@H]1CO	x	x	0	-1
COC(=O)c1cn(C)c2ccc(S(=O)(=O)N(C)C3CCCCC3)cc2c1=O	-3	x	2	-1
COc1cccc(C(=O)Nc2ccc3c(c2)C(=O)N(C)C[C@H](OC)[C@@H](C)CN(CCc2ccccc2)[C@@H](C)CO3)c1	x	x	x	18*
COc1ccc(C(=O)Nc2ccc(C(=O)NCCc3ccc(OC)c(OC)c3)cc2)cc1	-5	60*	-6	-10
CCOc1ccc(NC(=S)NCc2ccco2)cc1	0	-7	0	17*
SMILES	NSD2 inh	SUMO HTRF inh	CASP6 VEID inh	SIRT5 block
COc1ccc(-c2cc(C(=O)N3CCN(c4cccc(C)c4C)CC3)c3ccccc3n2)cc1OC	x	x	-1	21*
C/C(=N\Nc1ccc(C(=O)O)cc1)c1ccc2c(c1)Nc1ccccc1S2	x	15	21	24*
Cc1ccc(-c2c[n+](Cc3ccc(Cl)cc3)c3n2CCC3)cc1	0	20	-1	40*
OC[C@H]1[C@H](c2ccc(-c3cccnc3)cc2)[C@H]2CN(CC3CCOCC3)CCCCN21	x	x	0	-6
O=C(O)c1cc(O)c2c(c1)C(=O)c1cccc(O)c1C2=O	x	32	40*	18*
O=C(COc1ccc(S(=O)(=O)NC2CCCCC2)cc1Cl)NCc1ccc2c(c1)OCO2	0	-11	40*	1
COc1ccc(NC(=O)Nc2ccc3c(c2)[C@H]2C[C@H](CC(=O)O)O[C@H](CO)[C@H]2O3)cc1	x	x	-1	-1
CCOc1cc(/C=C2\SC(N)=NC2=O)ccc1O	-2	-4	5	-1
COc1ccc(S(=O)(=O)N(C)C[C@H]2OCCCC[C@H](C)Oc3ccc(NC(=O)NC4CCCCC4)cc3C(=O)N([C@H](C)CO)C[C@H]2C)cc1	x	x	-3	6
CSC1=N/C(=C\c2ccccc2F)C(=O)S1	-2	19	x	x
COc1ccc(CC2S/C(=N/N=C/c3ccccc3O)NC2=O)cc1 (configuration not stated)	1	58*	-7	-6
Cc1c(-c2ccc(Cl)cc2)oc(=O)c2c(N)n(-c3ccccc3)nc12	0	-9	x	x
CN=c1sc2c(n1C)C(=O)c1ccccc1C2=O	x	x	63*	-3
COc1cc(/C=C/C(=O)OCC(=O)N2CC(=O)Nc3ccccc32)ccc1O	0	-4	1	15*
O=C(O)/C=C/C(=O)Nc1ccc(C2(c3ccc(NC(=O)/C=C/C(=O)O)cc3)c3ccccc3-c3ccccc32)cc1	6	27	47*	16*
Cc1ccc(C(C(=O)NC(C)(C)C)N(C(=O)CCC(=O)Nc2ccccn2)c2ccccc2F)cc1 (configuration not stated)	-1	0	4	19*
COc1ccc(CC(=O)NCCc2ccc(OC)c(OC)c2)cc1	-1	24	1	0
CCOCCCNC(=O)C(c1ccc(Cl)cc1)N(Cc1cccs1)C(=O)c1ccccn1 (configuration not stated)	-7	4	2	18*
CCn1c(SCC(=O)Nc2ccc(C(C)=O)cc2)nnc1C1CC1	-5	3	5	16*
COc1ccc(NC(=O)N(C)C[C@H]2Oc3ccc(NC(=O)Nc4ccc(C(F)(F)F)cc4)cc3CC(=O)N([C@H](C)CO)C[C@@H]2C)cc1	x	x	1	-12
C[C@@H]1CN([C@@H](C)CO)C(=O)c2cc(NS(=O)(=O)c3cccs3)ccc2O[C@@H]1CN(C)Cc1ccc(Cl)c(Cl)c1	x	x	2	18*
NC(=O)c1sc2nc(-c3ccco3)ccc2c1N	-1	76*	x	x
Cc1ccc([C@H]2C[C@H](O)[C@@H](n3cc(COC(=O)c4ccccc4)nn3)CN2C(=O)c2cccs2)cc1	x	x	-1	17*
C[C@H](O)C#Cc1ccc2c(c1)O[C@@H](CN(C)C(=O)c1ccccc1)[C@@H](C)CN([C@@H](C)CO)S2(=O)=O	x	x	-1	-1
C[C@@H]1CN([C@@H](C)CO)C(=O)Cc2cc(NS(=O)(=O)c3ccc(Cl)cc3)ccc2O[C@@H]1CN(C)Cc1ccc(Cl)c(Cl)c1	x	x	x	-6
